From PubChem BioAssay (Tox21)
Records with an inconclusive call do not appear. Values without a mark were called inactive. Active and inactive are the calls of the source. The call rests on the fitted dose curve.

These compounds were tested against Beta-2 adrenergic receptor (Homo sapiens) (UniProt P07550) (assay: Adrenergic beta2 receptor (ADRB2) small molecule agonists, cell-based qHTS assay (AID 1963593)). Details: CHO-ADRB2 cells, cAMP HTRF, 30 min; series mostly up to 92.4 µM; activation: at the top concentration.
Chain of Beta-2 adrenergic receptor (Homo sapiens) (P07550 whole entry, looked up): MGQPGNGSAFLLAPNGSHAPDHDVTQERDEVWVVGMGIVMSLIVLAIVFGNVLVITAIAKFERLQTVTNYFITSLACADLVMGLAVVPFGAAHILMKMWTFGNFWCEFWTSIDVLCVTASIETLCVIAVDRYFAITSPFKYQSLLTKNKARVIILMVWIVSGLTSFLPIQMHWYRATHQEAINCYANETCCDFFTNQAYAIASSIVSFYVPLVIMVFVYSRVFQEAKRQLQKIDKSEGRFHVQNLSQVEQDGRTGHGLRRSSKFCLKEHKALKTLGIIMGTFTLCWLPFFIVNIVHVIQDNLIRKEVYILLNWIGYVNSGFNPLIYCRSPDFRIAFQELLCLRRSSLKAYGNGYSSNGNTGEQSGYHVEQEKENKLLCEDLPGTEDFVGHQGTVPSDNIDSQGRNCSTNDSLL
Source text: National Center for Advancing Translational Sciences [NCATS]
Division of Preclinical Innovation [DPI]
U.S. Environmental Protection Agency [EPA]
National Institutes of Environmental Health Sciences [NIEHS]
National Toxicology Program [NTP]
U.S. Food and Drug Administration [FDA]
Beta adrenergic receptors (Beta-ARs) belong to the G-protein coupled receptor (GPCR) superfamily, includes three subtypes - beta1, beta2, and beta3. Beta1-AR is the predominant receptor subtype expressed in the heart, and beta2-AR is expressed in the kidney, lung, blood vessel and in the heart, and beta3 is found in the adipocytes. Beta1 and 2 ARs couple to Gs protein and elevate cyclic adenosine mono phosphate (cAMP), which activates protein kinase A and leads to the downstream signaling responsible for the physiological actions. Beta-AR agonists or antagonists are the most prescribed therapeutic agents for heart failure and asthma, and these were one of the first target receptors for the rational drug design. Tox21 10K compound library was screened using the cAMP-Gs dynamic assay (Cisbio Bioassays, Shelton, CT) to identify agonists/antagonists of the Gs-coupled human adrenergic, beta2 receptor (ADRB2) in the CHO-ADRB2 cell line (Codex BioSolutions, Inc. Gaithersburg, MD), which stably over-expresses ADRB2. The principle of cAMP-Gs dynamic assay is based on HTRF technology, which facilitates the fluorescence resonance energy transfer (FRET) between donor Europium cryptate and acceptor d2-labeled cAMP. The cAMP generated within cells competes with the red acceptor, d2-labled cAMP, for binding to the monoclonal anti-cAMP-cryptate (Europium donor). An increase in intracellular cAMP leads to the disruption of FRET signal, and the signal is inversely proportional to the cAMP concentration. Isoproterenol HCl (Sigma-Aldrich, St. Louis, MO) was used as a positive control in the screening.
Tox21 Assay Protocol Summary:
CHO-ADRB2 cells were dispensed at 1,000/well in 4uL assay medium into white/solid 1536-well plates (Greiner Bio-One North America Inc., Monroe, NC) using a Multidrop Combi dispenser (ThermoFisher Scientific, Waltham, MA). The assay plates were incubated at 37C and 5% CO2 for an overnight (18-20hr). Then positive control and test compounds dissolved in DMSO were transferred to the assay plates at 23nL using a Pintool station (Wako, San Diego, CA). Following the compound and positive control transfer, 1uL stimulation mix containing 100uM IBMX and 25uM Ro-20-1724 was added to each well of the assay plates using BioRAPTR Flying Reagent Dispenser (FRD, Beckman Coulter, Brea, CA). The assay plates were incubated at room temperature for 0.5hr. Then 2.5ul each d2-labled cAMP and anti-cAMP-cryptate solutions were added separately to each well of the assay plates using an FRD and the assay plates were incubated at room temperature for 1hr.
On the % scale 0 is the no-effect control and ±100 the full control effect; potency means the concentration at half of the fitted maximal effect.

SMILES	activation	Potency
CCC(=O)/C=C/C1C(C)=CCCC1(C)C (stereo not given)	-8.92%	–
CC(=O)[C@H]1CC[C@H]2[C@@H]3CC=C4C[C@@H](O)CC[C@]4(C)[C@H]3CC[C@]12C	1.62%	–
Cc1cccc(Nc2cc(Cl)nc(SCC(=O)O)n2)c1C	-2.19% [at 42.5 µM]	–
COCC(=O)O	-8.65%	–
CC1(C)[C@@H]2CC[C@@]1(C)C(=O)C2	–	inactive
Cc1cc(CC(=O)O)n(C)c1C(=O)c1ccc(Cl)cc1	-17.8% [at 42.5 µM]	–
CC(C)OB(OC(C)C)OC(C)C	13.4%	–
Cc1ccccc1C=O	7.79%	–
NC(=O)N/N=C/c1ccc([N+](=O)[O-])o1	12.3% [at 42.5 µM]	–
C=C[C@@]1(C)CC(=O)[C@]2(O)[C@@]3(C)[C@@H](O)CCC(C)(C)[C@@H]3[C@H](O)[C@H](OC(C)=O)[C@@]2(C)O1	–	119 nM (active)
CN(C)C(=O)Nc1ccc(Cl)c(Cl)c1	–	inactive
Cc1ccc(O)c(-n2nc3ccccc3n2)c1	3.48%	–
CCCCCCCCCCCCCC[N+](C)(C)C	-15.9% [at 42.5 µM]	–
CC(C)=CCO	9.17%	–
Cc1cc(Cc2ccc(N)c(C)c2)ccc1N	-24.5%	–
CN(C)CCOCCN(C)C	-21.5%	–
Cc1c(OCC(F)(F)F)ccnc1CS(=O)c1nc2ccccc2[nH]1 (stereo not given)	10.1%	–
Cc1c(C(N)=O)cc([N+](=O)[O-])cc1[N+](=O)[O-]	5.71%	–
COC(=O)CC(=O)OC	5.64%	–
CC(C)=CCC/C(C)=C/CO	–	inactive

SMILES	activation	Potency
CC(C)[C@@H]1CC[C@@H](C)C[C@H]1O	–	inactive
O=C(O)Cc1ccccc1Nc1c(Cl)cccc1Cl	-23.7%	–
Nc1nc2ncc(CNc3ccc(C(=O)N[C@@H](CCC(=O)O)C(=O)O)cc3)nc2c(=O)[nH]1	–	inactive
CCC(O)OC(O)CC (stereo not given)	-27.1%	–
O=C(O)CCCC(=O)O	–	inactive
S=c1nc[nH]c2nc[nH]c12	11% [at 42.5 µM]	–
c1ccc2c(c1)ccc1cc3c(ccc4ccccc43)cc12	1.73% [at 42.5 µM]	–
COC(=O)C1CCC(C(=O)OC)CC1 (stereo not given)	–	inactive
CCCCCCCC(=O)OCC(O)CO (stereo not given)	8.35%	–
CCC(Cc1c(I)cc(I)c(N)c1I)C(=O)O (stereo not given)	–	inactive
CCCCCCCCCC(=O)OC	-0.964%	–
O=c1[nH]c(=O)n([C@H]2C[C@H](O)[C@@H](CO)O2)cc1Br	10.1% [at 42.5 µM]	–
COc1cc(C=O)ccc1O	–	inactive
Cc1cn([C@H]2C[C@H](N=[N+]=[N-])[C@@H](CO)O2)c(=O)[nH]c1=O	–	inactive
CCCCC(CC)CO (stereo not given)	1.7%	–
CN/C(=C\[N+](=O)[O-])NCCSCc1csc(CN(C)C)n1	0.425% [at 42.5 µM]	–
O=c1c(O)c(-c2ccc(O)c(O)c2)oc2cc(O)cc(O)c12	-15.9% [at 42.5 µM]	–
CCCCCCC=O	0.937%	–
C[C@]12C=CC(=O)C=C1CC[C@@H]1[C@@H]2C(=O)C[C@@]2(C)[C@H]1CC[C@]2(O)C(=O)CO	–	inactive
CC(C)(C)NC(=O)[C@H]1CC[C@H]2[C@@H]3CC[C@H]4NC(=O)C=C[C@]4(C)[C@H]3CC[C@]12C	–	inactive
